In PubChem BioAssay (Tox21) one finds Potency data, which are given here for 38 molecules.

“And” between values parts separate entries of the source, which are not always exact repeats. Identical values can stand only once. Results filed as inconclusive are left out. Where a call stands in place of a potency, no number is given. The source holds several records for some structures; these can differ, active in one and inactive in another. The source made the active and inactive calls. Calls come from the whole dose curve.
Potency is the fitted concentration of half-maximal effect.

A short description of the first test: qHTS assay for small molecules that induce genotoxicity in human embryonic kidney cells expressing luciferase-tagged ATAD5 - cell viability (AID 651634). Note: nearly all actives have a fitted effect of over 25% in size. The settings on record: HEK293T ATAD5-luc cells viability, CellTiter-Fluor, 15.5 h; series mostly up to 83.3 µM. In outline:
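HEK293T cells carrying luciferase-tagged ATAD5, 2,000 cells/well, exposed to compound for 15.5 hr at 37C. Viability read as live-cell protease activity by CellTiter-Fluor fluorescence after 30 min at 37C.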
(Quantitative high-throughput screening tests each substance at several concentrations.)
`O=c1[nH]c(Cl)c(Cl)cc1Cl`: the Potency result was “inactive”.

`Oc1cccc(Cl)c1Cl`: the Potency entry was “inactive”.

For `CC1(C)[C@H](/C=C2\CCSC2=O)[C@@H]1C(=O)OCc1coc(Cc2ccccc2)c1`, the Potency result is “inactive”.

`C=CC(=O)[O][Sn]([CH2]CCC)([CH2]CCC)[CH2]CCC`: the Potency is 1.09 µM (active).

For the molecule `CCN(CC)C(=S)S`, the Potency entry was “inactive”.

`Fc1ccc(C(OCCN2CCN(CCCc3ccccc3)CC2)c2ccc(F)cc2)cc1`: the Potency is 29.8 µM (active).

As to `CO/N=C(\C(=O)OC)c1ccccc1CO/N=C(\C)c1cccc(C(F)(F)F)c1`, the Potency entry is “inactive”.

As for `CC[C@H](C)[C@H]1O[C@]2(C=C[C@@H]1C)C[C@@H]1C[C@@H](C/C=C(\C)[C@@H](O[C@H]3C[C@H](OC)[C@@H](O[C@H]4C[C@H](OC)[C@@H](NC)[C@H](C)O4)[C@H](C)O3)[C@@H](C)/C=C/C=C3\CO[C@@H]4[C@H](O)C(C)=C[C@@H](C(=O)O1)[C@]34O)O2`, the Potency was 17.2 µM (active).

Turning to `CCC(OC(C)=O)C(CC(C)NC)(c1ccccc1)c1ccccc1` (stereo not given), the Potency entry is “inactive”.

Take `COc1ccc2c3c1O[C@H]1[C@H](O)CC[C@H]4[C@@H](C2)N(C)CC[C@@]341`: the Potency entry is “inactive”.

`Nc1nc(N)c(N)c(N)n1`: the Potency result is “inactive”.

As to `O=[N+]([O-])c1cc(C(F)(F)F)c(Cl)c([N+](=O)[O-])c1Nc1ncc(C(F)(F)F)cc1Cl`, the Potency is 30.6 µM (active).

For the molecule `CCN(CC)CCc1c[nH]c2ccccc12`, the Potency entry is “inactive”.

In the case of `Brc1cccc(-c2ccccc2)c1`, the Potency entry is “inactive”.

Regarding `S=C=Nc1ccccc1`, the Potency result was “inactive”.

For `COP(=O)(OC)Oc1ccc([N+](=O)[O-])cc1`, the Potency result is “inactive”.

Consider `Cc1c([N+](=O)[O-])c(C)c([N+](=O)[O-])c(C(C)(C)C)c1[N+](=O)[O-]`, for which the Potency result was “inactive”.

As to `CC(=O)[O][Sn]([c]1ccccc1)([c]1ccccc1)[c]1ccccc1`, the Potency is 0.122 µM (active).

In the case of `COP(=S)(OC)Oc1nc(Cl)c(Cl)cc1Cl`, the Potency result is “inactive”.

Consider `CCCCCCCCCCCCCCn1cc[n+](C)c1`, for which the Potency is 61.3 µM (active).

With `CCCCc1ccccc1`, the Potency result is “inactive”.

For the molecule `BrCCCBr`, the Potency entry was “inactive”.

With `c1cc[n+]2c(c1)-c1cccc[n+]1CC2`, the Potency entry is “inactive”.

Take `[O-][Cl+3]([O-])([O-])O`: the Potency result was “inactive”.

`COc1c2c(cc3c1OCO3)CCN(C)C2`: the Potency entry is “inactive”.

In the case of `ClC1=C(Cl)[C@]2(Cl)[C@H]3[C@H]([C@@H]4C=C[C@H]3C4)[C@@]1(Cl)C2(Cl)Cl`, the Potency entry was “inactive”.

As to `COc1cnc(OC)n2nc(NS(=O)(=O)c3c(OCC(F)F)cccc3C(F)(F)F)nc12`, the Potency entry was “inactive”.

Consider `COc1ccc2[nH]cc(CCN(C(C)C)C(C)C)c2c1`, for which the Potency result is “inactive”.

Regarding `CN(C)C(=S)SSC(=S)N(C)C`, the Potency is 6.68 µM (active) and 26.9 µM (active).

With `CN1C(=O)[C@@H](NC(=O)c2cc3ccccc3[nH]2)N=C(c2ccccc2)c2ccccc21`, the Potency entry was “inactive”.

Take `COP(=S)(NC(C)C)Oc1ccc(C)cc1[N+](=O)[O-]` (stereo not given): the Potency result is “inactive”.

With `CC(Cc1ccc(OCC(=O)O)cc1)NCC(O)c1csc(C(F)(F)F)n1` (stereo not given), the Potency result is “inactive”.

Regarding `c1ccc(N=NNc2ccccc2)cc1`, the Potency is 5.45 µM (active).

Take `N#CC(C#N)=NNc1cccc(Cl)c1`: the Potency was 7.7 µM (active).

Consider `CC(O)C(=O)[O][Hg][c]1ccccc1` (stereo not given), for which the Potency is 0.969 µM (active).

Regarding `COC(=O)C(C)N(C(=O)c1ccco1)c1c(C)cccc1C` (stereo not given), the Potency entry was “inactive”.

For the molecule `CCCCC(CC)COC(=O)OOC(C)(C)C` (stereo not given), the Potency result is “inactive”.

The nature of the next test: qHTS assay for small molecule disruptors of the mitochondrial membrane potential - cell viability (AID 720634). Note: nearly all actives have a fitted effect of over 20% in size. To be noted: HepG2 viability, ATP luminescence (CellTiter-Glo), 1 h; series mostly up to 83.2 µM. In outline: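 HepG2 cells, 2,000 per well, attached overnight, then treated 1 hr at 37 C, 5% CO2. Viability read as ATP by CellTiter-Glo luminescence after 30 min at room temperature. Read in the same wells as the m-MPI membrane-potential dye assay.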
In the case of `O=c1[nH]c(Cl)c(Cl)cc1Cl`, the Potency entry was “inactive”.

In the case of `Oc1cccc(Cl)c1Cl`, the Potency result was “inactive”.

Regarding `CC1(C)[C@H](/C=C2\CCSC2=O)[C@@H]1C(=O)OCc1coc(Cc2ccccc2)c1`, the Potency is 9.69 µM (active).

For `C=CC(=O)[O][Sn]([CH2]CCC)([CH2]CCC)[CH2]CCC`, the Potency is 1.93 µM (active).

For `CCN(CC)C(=S)S`, the Potency result was “inactive”.

For `Fc1ccc(C(OCCN2CCN(CCCc3ccccc3)CC2)c2ccc(F)cc2)cc1`, the Potency entry was “inactive”.

In the case of `CO/N=C(\C(=O)OC)c1ccccc1CO/N=C(\C)c1cccc(C(F)(F)F)c1`, the Potency is 21.7 µM (active).

Consider `CC[C@H](C)[C@H]1O[C@]2(C=C[C@@H]1C)C[C@@H]1C[C@@H](C/C=C(\C)[C@@H](O[C@H]3C[C@H](OC)[C@@H](O[C@H]4C[C@H](OC)[C@@H](NC)[C@H](C)O4)[C@H](C)O3)[C@@H](C)/C=C/C=C3\CO[C@@H]4[C@H](O)C(C)=C[C@@H](C(=O)O1)[C@]34O)O2`, for which the Potency is 30.6 µM (active).

Turning to `CCC(OC(C)=O)C(CC(C)NC)(c1ccccc1)c1ccccc1` (stereo not given), the Potency result was “inactive”.

For `COc1ccc2c3c1O[C@H]1[C@H](O)CC[C@H]4[C@@H](C2)N(C)CC[C@@]341`, the Potency entry was “inactive”.

`Nc1nc(N)c(N)c(N)n1`: the Potency entry was “inactive”.

With `O=[N+]([O-])c1cc(C(F)(F)F)c(Cl)c([N+](=O)[O-])c1Nc1ncc(C(F)(F)F)cc1Cl`, the Potency is 0.172 µM (active).

As to `CCN(CC)CCc1c[nH]c2ccccc12`, the Potency result was “inactive”.

With `Brc1cccc(-c2ccccc2)c1`, the Potency entry was “inactive”.

For the molecule `S=C=Nc1ccccc1`, the Potency result was “inactive”.

For `COP(=O)(OC)Oc1ccc([N+](=O)[O-])cc1`, the Potency entry was “inactive”.

`Cc1c([N+](=O)[O-])c(C)c([N+](=O)[O-])c(C(C)(C)C)c1[N+](=O)[O-]`: the Potency entry was “inactive”.

As to `CC1CN1` (stereo not given), the Potency entry is “inactive”.

For the molecule `CC(=O)[O][Sn]([c]1ccccc1)([c]1ccccc1)[c]1ccccc1`, the Potency is 15.4 µM (active).

With `COP(=S)(OC)Oc1nc(Cl)c(Cl)cc1Cl`, the Potency entry was “inactive”.

As for `CCCCCCCCCCCCCCn1cc[n+](C)c1`, the Potency was 54.6 µM (active) and inactive.

For `CCCCc1ccccc1`, the Potency result was “inactive”.

For the molecule `BrCCCBr`, the Potency result was “inactive”.

As to `c1cc[n+]2c(c1)-c1cccc[n+]1CC2`, the Potency result was “inactive”.

As for `[O-][Cl+3]([O-])([O-])O`, the Potency entry was “inactive”.

On to `COc1c2c(cc3c1OCO3)CCN(C)C2`, for which the Potency entry was “inactive”.

Consider `ClC1=C(Cl)[C@]2(Cl)[C@H]3[C@H]([C@@H]4C=C[C@H]3C4)[C@@]1(Cl)C2(Cl)Cl`, for which the Potency result is “inactive”.

Turning to `COc1cnc(OC)n2nc(NS(=O)(=O)c3c(OCC(F)F)cccc3C(F)(F)F)nc12`, the Potency result is “inactive”.

As for `COc1ccc2[nH]cc(CCN(C(C)C)C(C)C)c2c1`, the Potency entry was “inactive”.

For `CN(C)C(=S)SSC(=S)N(C)C`, the Potency result is “inactive”.

As to `CN1C(=O)[C@@H](NC(=O)c2cc3ccccc3[nH]2)N=C(c2ccccc2)c2ccccc21`, the Potency entry was “inactive”.

As to `COP(=S)(NC(C)C)Oc1ccc(C)cc1[N+](=O)[O-]` (stereo not given), the Potency result is “inactive”.

Turning to `CC(Cc1ccc(OCC(=O)O)cc1)NCC(O)c1csc(C(F)(F)F)n1` (stereo not given), the Potency result is “inactive”.

For the molecule `c1ccc(N=NNc2ccccc2)cc1`, the Potency was 56.4 µM (active).

Turning to `N#CC(C#N)=NNc1cccc(Cl)c1`, the Potency result was “inactive”.

For `CC(O)C(=O)[O][Hg][c]1ccccc1` (stereo not given), the Potency was 5.45 µM (active).

For `COC(=O)C(C)N(C(=O)c1ccco1)c1c(C)cccc1C` (stereo not given), the Potency result is “inactive”.

Take `CCCCC(CC)COC(=O)OOC(C)(C)C` (stereo not given): the Potency entry was “inactive”.
